Screens (PubChem BioAssay)
Shown are actives, neighbours in structure and some others; about 1.4% of the full set was active somewhere.
Vif-APOBEC3F blk: qHTS for Inhibitors of Vif-A3F Interactions: qHTS | HeLa A3F-eYFP + Vif (tagged APOBEC3F with the HIV-1 protein that degrades it), YFP fluorescence increase | Potency, µM (top dose mostly 46.1 µM), for the others: top-dose activity, negative = active | actives 0.2% (n = 390,000); note: potency is the fitted concentration of half-maximal effect; % of control where 0% means no effect; nearly all actives have a fitted effect of over 65% in size
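Fluorescence increase (Ex 488/Em 500-530) after overnight compound treatment at 37 deg C flags inhibition of Vif-driven A3F-eYFP loss in stable HeLa A3F-eYFP/Vif cells seeded overnight beforehand.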
Vif-APOBEC3G blk: qHTS for Inhibitors of Vif-A3G Interactions: qHTS. DNA dC->dU-editing enzyme APOBEC-3G (Homo sapiens), Q9HC16. Potency, µM (highest dose often 46.1 µM), without a hit: at the highest dose activity, negative = active, actives largely listed as inhibitors. HeLa A3G-eYFP + Vif (tagged APOBEC3G with the HIV-1 protein that degrades it), YFP fluorescence, overnight. actives 0.076% (n = 410,000); note: potency is the fitted concentration of half-maximal effect; % is set by controls: 0 for no effect and ±100 for the full control effect; nearly all actives have a fitted effect of over 60% in size
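HeLa cells stably expressing Vif and C-terminally eYFP-tagged A3G, seeded overnight at 37 deg C, then exposed to compound by pintool overnight at 37 deg C. Rise in yellow fluorescence (Ex 488/Em 500-530, Acumen) marks blocked Vif-driven A3G degradation.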
ALOX12 inh: Primary qHTS assay for inhibitors of human arachidonate 12S-lipoxygenase (ALOX12): Round 2; purified 12hLO, xylenol orange hydroperoxide absorbance; Potency, µM (doses to about 108 µM), without a hit: at the highest dose activity change, negative = inhibition, most hits filed as inhibitors; AID 1671190, 2021; actives 1.1% (n = 580,000); note: potency is the fitted concentration of half-maximal effect; % is set by controls: 0 for no effect and ±100 for the full control effect
Target sequence (P18054 whole entry, looked up): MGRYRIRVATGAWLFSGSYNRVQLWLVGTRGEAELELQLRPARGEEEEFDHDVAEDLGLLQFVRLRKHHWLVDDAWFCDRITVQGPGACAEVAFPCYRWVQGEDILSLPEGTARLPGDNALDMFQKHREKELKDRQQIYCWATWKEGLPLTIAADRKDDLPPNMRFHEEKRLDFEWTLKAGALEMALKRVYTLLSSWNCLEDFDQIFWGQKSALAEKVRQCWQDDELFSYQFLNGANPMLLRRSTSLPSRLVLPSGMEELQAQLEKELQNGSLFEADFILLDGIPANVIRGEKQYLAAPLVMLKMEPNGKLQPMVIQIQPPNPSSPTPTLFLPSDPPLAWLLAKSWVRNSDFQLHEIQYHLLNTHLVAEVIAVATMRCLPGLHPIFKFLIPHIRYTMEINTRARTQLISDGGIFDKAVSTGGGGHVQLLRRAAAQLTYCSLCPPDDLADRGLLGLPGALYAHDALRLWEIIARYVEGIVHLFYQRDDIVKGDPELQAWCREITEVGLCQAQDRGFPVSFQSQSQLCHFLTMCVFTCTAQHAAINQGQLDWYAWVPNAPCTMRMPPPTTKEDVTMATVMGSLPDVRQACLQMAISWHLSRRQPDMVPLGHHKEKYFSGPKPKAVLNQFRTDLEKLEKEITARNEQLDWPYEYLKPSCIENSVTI
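Purified human 12hLO at 150 nM in 25 mM Hepes, 0.01% Triton X-100, pH 7.0, preincubated 15 min at room temperature with compound. Reaction started with 40 uM arachidonic acid, 30 min at room temperature. Hydroperoxide measured by Fe-xylenol orange, 573/405 nm absorbance ratio.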
Akt phos inh: HTS Assay for Inhibitors of Akt Phophorylation: Primary Screen; actives 0.32% (n = 360,000); Neuro2A IGF-stimulated pAkt S473 HTRF, 20 min; stronger effect = lower value; activity change, % for hits at 50 µM; AID 651550, 2012; in the data active = activity change below about -80%; inconclusive = mostly about -51% to -80%; note: % is set by controls: 0 for no effect and ±100 for the full control effect
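Single-point screen (50 µM final compound) in Neuro2A cells stimulated 20 min with 6 nM IGF at 37 deg C. After lysis, Ser473-phosphorylated Akt read by HTRF (ex 330 nm, em 615/665 nm) as the 665/615 ratio.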
PTAP TSG101 blk: qHTS Assay for Iinhibitors of HIV-1 Budding by Blocking the Interaction of PTAP/TSG101 | Tumor susceptibility gene 101 protein (Homo sapiens), Q99816 | Fluorescence polarization, FITC-PTAP peptide / Tsg101 binding | Potency, µM (series often up to 115 µM), for the others: at the highest dose activity change, negative = inhibition, usual class: inhibitors | 340,000 tested, under 10 active; active = well fitted inhibition curve with a large enough effect in the main read-out, with a control signal flat, not every such curve was filed as active; inconclusive = small, poorly fitted or top-dose-only effect, or effect the other way, or a change in a side signal; inactive = no such curve, though single readings can be large or run the other way; note: potency is the fitted concentration of half-maximal effect; % of control where 0% means no effect
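FP read-out: FITC-PTAP peptide, 50 nM final, binding Tsg101 binding domain, 10 uM final; 20 min, r.t.; 10 mM HEPES pH 7.5, 0.15 M NaCl, 0.01% Tween 20, 3 mM EDTA, 0.1 mM TCEP.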
S-ASM inh: Inhibitors of Secretory Acid Sphingomyelinase (S-ASM): qHTS; placental ASM, HMU-PC fluorogenic substrate, 60 min; Potency, µM (highest dose often 57.5 µM), for the others: at the top dose activity change, negative = inhibition, usual class: inhibitors; actives 0.006% (n = 340,000); AID 504937, 2011; note: potency is the fitted concentration of half-maximal effect
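Steps: dispense placental human ASM, pin compound, wait 10 min at room temperature, add HMU-PC0 substrate at 9 uM final, incubate 60 min at 37 °C, add stop solution raising pH to 10, read fluorescence.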
* = called active by the depositor; i = inactive; ? = inconclusive; / = not tested or not shown; [ ] = remark or other dose. Unless noted, calls come from the whole dose curve; as a rule, active = well fitted curve in the direction sought with a large enough effect; inconclusive = small, poorly fitted or top-dose-only effect, or another doubt; inactive = no such curve, though single readings can be large; an effect the other way counts as inactive or inconclusive.

SMILES	Vif-APOBEC3F blk	Vif-APOBEC3G blk	ALOX12 inh	Akt phos inh	PTAP TSG101 blk	S-ASM inh
CCNc1nc(C)c2cc(Br)c(=O)n(CC)c2n1	-0.6%	-3.8%	0.0%	-103.6%*	-10.4%	i
O=C(NC1C(=O)NNC1c1ccccc1)c1ccc(F)cc1 (stereo not drawn)	5.0%	0.0%	?	i	-7.3%	4.5%
CCOc1ccc(NC(=S)Nc2ccc(OCC)cc2)cc1	-28.6%	1.8%	?	i	-2.2%	-5.6%
CC(=O)Nc1ccc(NC(=O)CN2C(=O)NC(c3ccc(C)cc3)C3=C2COC3=O)cc1 (stereo not drawn)	/	/	20.0%	/	/	/
CCCCCCCCOC(=O)c1c(CSC(=N)N)n(C)c2cc(Br)c(OC(C)=O)cc12	9.9%	-21.6%	?	i	0.0%	31.6µM*
CCOC(=O)CCc1ccc(NC(=O)/C=C/c2ccc([N+](=O)[O-])o2)cc1	11.2µM*	7.94µM*	8.1%	i	0.7%	-5.9%
CC(C)c1ccc(C(=O)O)c(O)c1	/	/	-25.9%	/	/	/
COc1ccc(C23CC4CC(C2)CC(c2ccc(OC)c(C(=O)NC(c5ccccc5)c5ccccc5)c2)(C4)C3)cc1C(=O)NC(c1ccccc1)c1ccccc1	/	/	4.5%	/	/	/
CCOC(=O)/C(=C\c1ccc([N+](=O)[O-])o1)NC(=O)c1ccccc1	-16.2%	?	/	i	-9.4%	-3.1%
O=C(O)CCc1cc(I)c(O)c(I)c1	/	/	6.7%	/	/	/
Cc1cccc(C)c1NC(=O)c1ccc(-c2ccc(Cl)cc2Cl)o1	-15.3%	7.0%	362.4%	-115.4%*	-1.2%	-9.6%
Cc1nc2cc(NC(C)C(=O)Nc3ccc(C(C)(C)C)cc3)ccc2o1 (stereo not drawn)	/	/	-5.7%	/	/	/
O=C(COc1ccccc1)N1CCC2(CC1)NC(=O)N(c1ccccc1Cl)N2	/	/	-93.6%	/	/	/
CCNc1sc(C(C)=O)c(N)c1C#N	/	/	3.16µM*	/	/	/
Cc1cccc(NC(=S)/N=C(\N)Nc2nc(C)c3ccccc3n2)c1	?	-9.0%	?	i	0.3%	-9.3%
CC(=O)c1ccc(NC(=O)/C=C/c2ccc(C)o2)cc1	-5.1%	-2.9%	-15.2%	/	/	/
COc1cc(C2NC(=S)NC(c3ccccc3)=C2C(C)=O)cc(Cl)c1OCC(=O)O (stereo not drawn)	-9.1%	0.2%	?	i	-7.7%	1.8%
Cc1cccn2c(=O)c3cc(C#N)c(=NC(=O)c4ccncc4)n(CCCOC(C)C)c3nc12	-3.0%	-1.4%	?	i	-11.1%	i
Cc1cccc(S(=O)(=O)NC(=O)C2(C)CCN2C(=O)c2ccccc2CCc2ccccc2)c1 (stereo not drawn)	/	-4.1%	-6.8%	i	/	/
c1ccc(OCCSc2nnnn2C2CCCCC2)cc1	-0.6%	-7.5%	32.5%	-111.7%*	-6.1%	-4.3%
O=C(Nc1ccc2nc[nH]c(=O)c2c1)c1ccc(F)cc1F	/	/	-9.1%	/	/	/
CCOC(=O)c1c(/N=C/c2cc([N+](=O)[O-])ccc2O)sc(C)c1C	10.2%	-0.1%	35.5µM*	i	-3.2%	5.6%
CCOC(=O)c1cn(-c2ccccc2)nc1-c1cccnc1	2.5%	-5.9%	5.3%	i	-6.2%	3.8%
Cc1ccccc1C(=O)NC(=S)Nc1ccccc1C(=O)O	3.7%	1.7%	44.7µM*	i	-3.8%	3.2%
OC1(CN2CCN(c3cnccn3)CC2)CNCCOC1 (stereo not drawn)	/	/	10µM*	/	/	/
SMILES	Vif-APOBEC3F blk	Vif-APOBEC3G blk	ALOX12 inh	Akt phos inh	PTAP TSG101 blk	S-ASM inh
Nc1c(C(=O)Nc2ccc(S(=O)(=O)N3CCCC3)cc2)sc2nc3ccc(OC(F)(F)F)cc3cc12	22.4µM*	?	?	i	?	21.1%
O=C(COC(=O)c1cn(-c2ccccc2)nc1-c1ccccc1)Nc1ncc(Cl)cc1Cl	?	-7.0%	25.1µM*	i	-2.8%	-0.8%
CCC(C)c1ccc(NC(=S)NCCn2cc(Cl)cn2)cc1 (stereo not drawn)	-8.3%	0.6%	35.5µM*	i	2.9%	1.6%
CCOC(=O)Cn1c(=O)c(-c2ccccc2N)nc2ccccc21	-12.8%	-3.6%	29.6%	i	-7.0%	-8.6%
CCOC(=O)c1c(C)nc2sc3c(=O)n(-c4ccc(C)cc4)cnc3c2c1-c1ccc(OC)cc1	-6.6%	1.2%	-2.8%	-109.7%*	-4.0%	-2.8%
CCn1c(C)nc2cc(C(=O)NNS(=O)(=O)c3c(C)c(C)cc(C)c3C)ccc21	-1.9%	-5.9%	-0.8%	-120.0%*	-7.4%	-7.3%
O=C1/C(=C/c2ccc(-c3ccc(F)cc3)o2)Cc2ccccc21	/	/	17.8µM*	/	/	/
CC(=O)NC1C(=O)N(CCN2CCOCC2)c2ccc(Cl)cc21 (stereo not drawn)	10.3%	6.2%	39.8µM*	i	-5.3%	2.7%
CC1CCCCC1NC(=O)CCCNC(=O)C(C)(C)C (stereo not drawn)	/	/	16.9%	/	/	/
Cn1c(CN2CCOC[C@H]2c2ncc(-c3ccc(Cl)cc3)[nH]2)nc2ccccc21	/	/	35.5µM*	/	/	/
O=C(CN1C(=O)c2ccccc2S1(=O)=O)c1ccccc1F	-7.0%	0.6%	135.6%	i	-1.7%	3.7%
CN1/C(=C/c2cccc[n+]2C)Sc2ccccc21	?	?	0.0%	i	1.1%	-13.2%
FC(F)(F)c1ccc(Cl)c(NC(=S)N/N=C/c2ccccc2C(F)(F)F)c1	-7.2%	-7.3%	19.4%	i	-2.2%	3.0%
COc1cc(OC)cc(C(=O)/C(=C\c2ccco2)c2nc3ccccc3o2)c1	/	/	39.8µM*	/	/	/
COc1ccc(OC)c2c(N3CC(C)OC(C)C3)cc(C(F)(F)F)nc12 (stereo not drawn)	0.4%	2.1%	0.0%	-114.2%*	-4.7%	88.3%
COc1ccc2[nH]c(C)c(C(=O)CN3CCC(Cc4ccccc4)CC3)c2c1	/	/	25.1µM*	/	/	/
C[N+](C)(C)CCCCCCCCCC[N+](C)(C)C	1.7%	0.5%	1.3%	i	-4.9%	0.4%
CNc1c(NC(=O)c2cc(OC)c(OC)c(OC)c2)c(=O)oc2ccccc12	/	/	22.8%	/	/	/
C=CC(=O)N1C/C(=C/c2ccc(F)cc2)C(=O)/C(=C\c2ccc(F)cc2)C1	?	?	7.94µM*	i	0.6%	-12.7%
CC(=O)Nc1ccccc1NC(=O)CCC1CCCC1	/	/	-5.8%	/	/	/
CCc1nc(NCC2CCCO2)c(C#N)c2c1CCCC2 (stereo not drawn)	/	/	-38.0%	/	/	/
COc1ccc(CSC(=S)NNc2ccccc2)cc1	-2.5%	-17.9%	22.4µM*	i	/	/
